Molecules are shown by their SMILES. The panel holds about 83,000 compounds, 20% with a hit somewhere; the sample as a whole holds those more often.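 Interpretation: 100, growth as untreated; towards 0, rising growth inhibition; 0, no net growth; 0 to -100, cell death. Compounds scoring below 10 were considered active.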 A number with no mark means an inactive call. Activity calls are given as the source filed them.

What all share (assay): NCI-60 one-dose screen, 48 h (100 = growth as untreated, 0 = no growth, -100 = all killed)
One test relates to SK-MEL-2 melanoma. The conditions noted are these: 10 µM unless noted.
Another test concerns EKVX NSCLC. The conditions noted are these: 10 µM unless noted.
The test system of another test is SN12C renal. The conditions noted are these: 10 µM unless noted.
A further test relates to UO-31 renal. The following applies: 10 µM unless noted.
A further test concerns TK-10 renal. The conditions noted are these: 10 µM unless noted.
The next test deals with ACHN renal. The conditions noted are these: 10 µM unless noted.
In another test the test system is CAKI-1 renal. The following applies: 10 µM unless noted.
The next test has as its system A498 renal. The following applies: 10 µM.
In a further test the test system is CCRF-CEM leukemia. The following applies: 10 µM unless noted.
For another test, the system named is HL-60(TB) leukemia. The following applies: 10 µM unless noted.

With `Clc1cc(N2CC2)nc(N2CC2)n1`, the growth in the test with SK-MEL-2 melanoma was 91%; with EKVX NSCLC it was 107%; in the test with SN12C renal, 48.5%; in the test with UO-31 renal it was 74.7%; in the test with TK-10 renal it was 104%; in the test with ACHN renal, 22.2%. Further, the growth was 5.82% (active) with CAKI-1 renal, 104% in the test with A498 renal and 54.8% with CCRF-CEM leukemia.

Turning to `CC12CCC3C(C=CC4=C(N)C(=O)CCC43C)C1CCC2=O` (centres undefined), the growth with SK-MEL-2 melanoma was 74.4%; with EKVX NSCLC it was 98%; with SN12C renal, 88.5%; in the test with UO-31 renal it was 64.6%; in the test with TK-10 renal it was 85.6%; with ACHN renal, 88.2%. The results for the growth in the test on CAKI-1 renal, in the test with A498 renal and in the test with CCRF-CEM leukemia were 84.1%, 99.2% and 6.62% (active), respectively.

For `CN1CCCCC1C(C)(O)c1ccccc1` (centres undefined), the growth was 106% in the test with SK-MEL-2 melanoma; 96.3% in the test with EKVX NSCLC; 102% in the test with SN12C renal; 92.5% in the test with UO-31 renal; 94.9% in the test on TK-10 renal; 108% with ACHN renal. The growth is 96.4% with CAKI-1 renal, 101% in the test on A498 renal and 112% in the test with CCRF-CEM leukemia.

In the case of `CCCCCCCCCCCCCCCCCCOc1ccccc1COP(=O)(O)OOCC[N+](C)(C)C`, the growth in the test on SK-MEL-2 melanoma is 35.9%; in the test with EKVX NSCLC it was 11.4%; in the test on SN12C renal, -6.04% (active); in the test on UO-31 renal, 38.5%; in the test on TK-10 renal it was 3.59% (active); in the test with ACHN renal, 8.89% (active). In addition, the growth is 1.63% (active) with CAKI-1 renal, 52.6% in the test with A498 renal, -42% (active) in the test with HL-60(TB) leukemia and -12.8% (active) with CCRF-CEM leukemia.

Take `COc1cc([N+](=O)[O-])c2nc(C)ccc2c1[N+](=O)[O-]`: the growth is 102% in the test on SK-MEL-2 melanoma; 112% in the test with EKVX NSCLC; 89% with SN12C renal; 74.9% in the test on UO-31 renal; 122% in the test on TK-10 renal; 89.5% with ACHN renal. Also, the growth in the test with CAKI-1 renal was 104%; in the test on A498 renal, 121%; in the test on CCRF-CEM leukemia it was 91.3%.

With `COc1cc(/C=C/[N+](=O)[O-])cc(OC)c1`, the growth with SK-MEL-2 melanoma is 59.6%; in the test on EKVX NSCLC, 59.4%; with SN12C renal it was 44.7%; in the test with UO-31 renal, -82.3% (active); in the test on TK-10 renal it was -13.9% (active); in the test with ACHN renal it was -48.9% (active). For the same compound, the growth with CAKI-1 renal is 44.2%; in the test with A498 renal it was -4.1% (active); with CCRF-CEM leukemia, -7.03% (active).

For `C[C@]12CC[C@H]3[C@@H](C[C@@H]4SC(Nc5ccccc5)=N[C@@]45CC(O)CC[C@]35C)[C@@H]1CCC2O` (some centres undefined), the growth is 51.7% in the test with SK-MEL-2 melanoma; 73.2% in the test with EKVX NSCLC; 10.1% in the test on SN12C renal; 26.1% in the test with UO-31 renal; 65% in the test with TK-10 renal; 36.8% in the test on ACHN renal. For the same compound, the results for the growth in the test with CAKI-1 renal, in the test on HL-60(TB) leukemia and in the test on CCRF-CEM leukemia were 49%, 15.7% and 0.738% (active), respectively.

As to `Nc1ccc2c(c1)Cc1cc(Br)ccc1-2`, the growth in the test with SK-MEL-2 melanoma was 112%; with EKVX NSCLC, 64.2%; with SN12C renal, 85.3%; in the test with UO-31 renal, 49%; in the test with TK-10 renal, 123%; with ACHN renal it was 106%. In addition, the growth in the test on CAKI-1 renal was 98.1%; with A498 renal, 76.4%; in the test with CCRF-CEM leukemia, 50%.

Regarding `C[C@@]1(CCCCCCCCCc2ccc(O)cc2)C[C@]2(C)OC(=O)C[C@@H]2OO1`, the growth was 117% with SK-MEL-2 melanoma; 98.7% in the test on EKVX NSCLC; 98.5% in the test with SN12C renal; 16.7% in the test on UO-31 renal; 112% with TK-10 renal; 65.5% with ACHN renal. In addition, the growth is 65.1% with CAKI-1 renal, 104% with A498 renal and 75.4% with CCRF-CEM leukemia.

In the case of `CC(=O)OC[C@]1(C)C=C2C(=O)[C@](C)(O)C3(CC3)C(C)=C2[C@H]1O`, the growth in the test on SK-MEL-2 melanoma was -55.1% (active); with EKVX NSCLC, -13.7% (active); in the test on SN12C renal it was -5.94% (active); in the test with UO-31 renal, -47.3% (active); in the test on TK-10 renal it was -15.3% (active); with ACHN renal, -12.4% (active). In addition, the growth was 1.8% (active) in the test with CAKI-1 renal, -12.4% (active) in the test with HL-60(TB) leukemia and 14.6% in the test with CCRF-CEM leukemia.

On to `O=C(N/N=C\c1ccc(N(CCCl)CCCl)cc1)c1cccc([N+](=O)[O-])c1`, for which the growth in the test on SK-MEL-2 melanoma was 101%; in the test on EKVX NSCLC, 88.6%; in the test with SN12C renal, 88.9%; in the test on UO-31 renal, 90.6%; in the test on TK-10 renal, 99.2%; in the test with ACHN renal, 94.4%. For the same compound, the growth in the test on CAKI-1 renal is 89.3%; in the test with A498 renal, 118%; in the test on CCRF-CEM leukemia, 82.5%.

As to `COc1ccc(Nc2ccnc3cc(Cl)ccc23)cc1CN(CCCl)CCCl`, the growth is -46.7% (active) in the test with SK-MEL-2 melanoma; -15.3% (active) in the test on EKVX NSCLC; 2.25% (active) in the test with SN12C renal; -42.2% (active) in the test with UO-31 renal; -37.5% (active) in the test on TK-10 renal; -33.7% (active) in the test with ACHN renal. The growth is -63.9% (active) with CAKI-1 renal, -47.5% (active) in the test on A498 renal, -22.3% (active) in the test on HL-60(TB) leukemia and -6.67% (active) with CCRF-CEM leukemia.

With `COc1cc(/C=C/[N+](=O)[O-])c([N+](=O)[O-])cc1OC`, the growth in the test on SK-MEL-2 melanoma is -6.72% (active); in the test with EKVX NSCLC it was 65.9%; in the test with SN12C renal, 22%; with UO-31 renal it was -49.5% (active); in the test on TK-10 renal, -18.3% (active); in the test with ACHN renal it was -46.4% (active). Moreover, the growth in the test on CAKI-1 renal is -50% (active); in the test on A498 renal it was 109%; in the test with HL-60(TB) leukemia, -7.54% (active); with CCRF-CEM leukemia, 5.8% (active).

As to `CNC(=O)Oc1ccc2c(c1)OCO2`, the growth was 98.2% in the test with SK-MEL-2 melanoma; 97.9% with EKVX NSCLC; 99.7% in the test on SN12C renal; 98.1% in the test on UO-31 renal; 101% in the test with TK-10 renal; 99.3% with ACHN renal. In addition, the growth was 100% in the test on CAKI-1 renal, 94.3% with HL-60(TB) leukemia and 111% in the test with CCRF-CEM leukemia.

Source of the values: PubChem BioAssay (NCI).
